Laboratory results taken from the supplement of paper PMC9950053.
Where a name gives a salt, the structure may show the parent alone.

Tested on: Danio rerio larvae (5 dpf)
Test: combined upward orientation toward moving lines (periods 7-14) minus DMSO control (percentage points); higher = more orientation with moving lines than DMSO larvae
Conditions: 10 µM; exposure time: 3 h pre-incubation + 3 h imaging
Method: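 Wild-type 5 dpf zebrafish larvae (n=48 per drug, 96-well plates, 28.5 °C) were exposed to Tocris FDA-approved library compounds at 10 µM (0.1% DMSO) for 3 h before and 3 h during imaging. Images were taken every 6 s during visual (moving coloured lines) and acoustic stimuli, and larvae were tracked with the DeepLabCut-based Z-LaP Tracker. Each behavioural measure is the treated-group mean minus the DMSO vehicle control mean (n=844), in percentage points. This mapping covers compounds with 4-character plate codes.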

**Q.** `CCC(=O)O[C@]1(C(=O)SCF)[C@H](C)C[C@H]2[C@@H]3C[C@H](F)C4=CC(=O)C=C[C@]4(C)[C@@]3(F)[C@@H](O)C[C@@]21C` [Fluticasone propionate] was tested. Which “combined upward orientation toward moving lines” value did it give?
**A.** -9.35

**Q.** For `CC1=Nc2ccc(Cl)cc2S(=O)(=O)N1` [Diazoxide], which “combined upward orientation toward moving lines” value is on record?
**A.** -1.53

**Q.** `CCCN(CCC)S(=O)(=O)c1ccc(C(=O)O)cc1` [Probenecid] was tested. Which “combined upward orientation toward moving lines” value did it give?
**A.** -6.67

**Q.** Which “combined upward orientation toward moving lines” value does the source give for `CC(C)(C#N)c1cc(Cn2cncn2)cc(C(C)(C)C#N)c1` [Anastrozole] here?
**A.** -0.152

**Q.** Which “combined upward orientation toward moving lines” value does the source give for `Cc1c(-c2ccc(O)cc2)n(Cc2ccc(OCCN3CCCCCC3)cc2)c2ccc(O)cc12` [Bazedoxifene acetate] here?
**A.** 1.97

**Q.** With `CCN(Cc1ccncc1)C(=O)C(CO)c1ccccc1` (stereo not given) [Tropicamide] as the molecule, how does the “combined upward orientation toward moving lines” value read?
**A.** 3.89

**Q.** `COc1ccc(C[C@@H](C)NC[C@H](O)c2ccc(O)c(NC=O)c2)cc1` [Arformoterol tartrate] was tested. Which “combined upward orientation toward moving lines” value did it give?
**A.** 0.636

**Q.** For `CC(c1cc2ccccc2s1)N(O)C(N)=O` (stereo not given) [Zileuton], which “combined upward orientation toward moving lines” value is on record?
**A.** -7.03

**Q.** With `NS(=O)(=O)c1cc(C(=O)O)c(NCc2ccco2)cc1Cl` [Furosemide] as the molecule, how does the “combined upward orientation toward moving lines” value read?
**A.** -2.41

**Q.** For `CS(=O)(=O)CCNCc1ccc(-c2ccc3ncnc(Nc4ccc(OCc5cccc(F)c5)c(Cl)c4)c3c2)o1` [Lapatinib], which “combined upward orientation toward moving lines” value is on record?
**A.** 1.75

**Q.** For `NS(=O)(=O)Cc1noc2ccccc12` [Zonisamide], which “combined upward orientation toward moving lines” value is on record?
**A.** 1.75

**Q.** Which “combined upward orientation toward moving lines” value does the source give for `Clc1ccccc1C(c1ccccc1)(c1ccccc1)n1ccnc1` [Clotrimazole] here?
**A.** -3.91

**Q.** For `COc1cc2ncnc(Nc3ccc(F)c(Cl)c3)c2cc1OCCCN1CCOCC1` [Iressa], which “combined upward orientation toward moving lines” value is on record?
**A.** -7.88

**Q.** Which “combined upward orientation toward moving lines” value does the source give for `COc1cc2nc(N3CCN(C(=O)c4ccco4)CC3)nc(N)c2cc1OC` [Prazosin hydrochloride] here?
**A.** -10.6

**Q.** For `CCOC(=O)N1CCC(=C2c3ccc(Cl)cc3CCc3cccnc32)CC1` [Loratidine], which “combined upward orientation toward moving lines” value is on record?
**A.** -3.52

**Q.** `CC(C)N(CCCCOCC(=O)NS(C)(=O)=O)c1cnc(-c2ccccc2)c(-c2ccccc2)n1` [Selexipag] was tested. Which “combined upward orientation toward moving lines” value did it give?
**A.** -4.38

**Q.** With `CC(C)(C(=O)c1cccnc1)c1cccnc1` [Metyrapone] as the molecule, how does the “combined upward orientation toward moving lines” value read?
**A.** -5.62

**Q.** How did the “combined upward orientation toward moving lines” value turn out when `Cc1nnc(C(C)C)n1C1C[C@H]2CC[C@@H](C1)N2CC[C@H](NC(=O)C1CCC(F)(F)CC1)c1ccccc1` (stereo in doubt) [Maraviroc] was run?
**A.** -1.2

**Q.** With `CN(CCOc1ccc(CC2SC(=O)NC2=O)cc1)c1ccccn1` (stereo not given) [Rosiglitazone] as the molecule, how does the “combined upward orientation toward moving lines” value read?
**A.** -10.5

**Q.** `COc1ccc([C@@H]2Sc3ccccc3N(CCN(C)C)C(=O)[C@@H]2OC(C)=O)cc1` [Diltiazem hydrochloride] was tested. Which “combined upward orientation toward moving lines” value did it give?
**A.** -1.58

**Q.** For `CC(=O)O[C@]1(C(C)=O)CC[C@H]2[C@@H]3C=C(C)C4=CC(=O)CC[C@]4(C)[C@H]3CC[C@@]21C` [Megestrol Acetate], which “combined upward orientation toward moving lines” value is on record?
**A.** -1.8

**Q.** Which “combined upward orientation toward moving lines” value does the source give for `CCOC(=O)[C@H](CCc1ccccc1)N[C@@H](C)C(=O)N1[C@H](C(=O)O)C[C@@H]2CCC[C@@H]21` [Ramipril] here?
**A.** -5.05

**Q.** How did the “combined upward orientation toward moving lines” value turn out when `CC(CCc1ccc(O)cc1)NCCc1ccc(O)c(O)c1` (stereo not given) [Dobutamine hydrochloride] was run?
**A.** 0.917

**Q.** Which “combined upward orientation toward moving lines” value does the source give for `Cc1ccccc1C(=O)Nc1ccc(C(=O)N2CCCC(O)c3cc(Cl)ccc32)c(C)c1` (stereo not given) [Tolvaptan] here?
**A.** -0.0581

**Q.** Which “combined upward orientation toward moving lines” value does the source give for `C#C[C@]1(O)CC[C@H]2[C@@H]3CCC4=CC(=O)CC[C@@H]4[C@H]3CC[C@@]21CC` [Levonorgestrel] here?
**A.** 5.76

**Q.** `COc1ccc(Cl)cc1C(=O)NCCc1ccc(S(=O)(=O)NC(=O)NC2CCCCC2)cc1` [Glibenclamide] was tested. Which “combined upward orientation toward moving lines” value did it give?
**A.** -10.9

**Q.** With `CN/C(=N\CCSCc1nc[nH]c1C)NC#N` [Cimetidine] as the molecule, how does the “combined upward orientation toward moving lines” value read?
**A.** -0.665

**Q.** `Nc1ncn([C@H]2C[C@H](O)[C@@H](CO)O2)c(=O)n1` [Decitabine] was tested. Which “combined upward orientation toward moving lines” value did it give?
**A.** -6.22

**Q.** With `Nc1ncn([C@@H]2O[C@H](CO)[C@@H](O)[C@H]2O)c(=O)n1` [5-Azacytidine] as the molecule, how does the “combined upward orientation toward moving lines” value read?
**A.** 2.4

**Q.** `CC(C)C(=O)OCC(=O)[C@@]12O[C@H](C3CCCCC3)O[C@@H]1C[C@H]1[C@@H]3CCC4=CC(=O)C=C[C@]4(C)[C@H]3[C@@H](O)C[C@@]12C` [Ciclesonide] was tested. Which “combined upward orientation toward moving lines” value did it give?
**A.** -8.95

**Q.** `C[C@H](Cc1cc2c(c(C(N)=O)c1)N(CCCO)CC2)NCCOc1ccccc1OCC(F)(F)F` [Silodosin] was tested. Which “combined upward orientation toward moving lines” value did it give?
**A.** -4.66

**Q.** Which “combined upward orientation toward moving lines” value does the source give for `CO[C@H]1/C=C/O[C@@]2(C)Oc3c(C)c(O)c4c(O)c(c5c(nc6cc(C)ccn65)c4c3C2=O)NC(=O)/C(C)=C\C=C\[C@H](C)[C@H](O)[C@@H](C)[C@@H](O)[C@@H](C)[C@H](OC(C)=O)[C@@H]1C` [Rifaximin] here?
**A.** -3.95

**Q.** How did the “combined upward orientation toward moving lines” value turn out when `CC(C)c1nc(CN(C)C(=O)N[C@H](C(=O)N[C@@H](Cc2ccccc2)C[C@H](O)[C@H](Cc2ccccc2)NC(=O)OCc2cncs2)C(C)C)cs1` [Ritonavir] was run?
**A.** -4.18

**Q.** Which “combined upward orientation toward moving lines” value does the source give for `CCc1ccc(CCOc2ccc(CC3SC(=O)NC3=O)cc2)nc1` (stereo not given) [Pioglitazone hydrochloride] here?
**A.** -3.8

**Q.** With `CC(C)C(=O)Nc1ccc([N+](=O)[O-])c(C(F)(F)F)c1` [Flutamide] as the molecule, how does the “combined upward orientation toward moving lines” value read?
**A.** -15.3

**Q.** `OC(CNCC(O)C1CCc2cc(F)ccc2O1)C1CCc2cc(F)ccc2O1` (stereo not given) [Nebivolol hydrochloride] was tested. Which “combined upward orientation toward moving lines” value did it give?
**A.** -7.15

**Q.** `Cc1cn([C@H]2C=C[C@@H](CO)O2)c(=O)[nH]c1=O` [Stavudine] was tested. Which “combined upward orientation toward moving lines” value did it give?
**A.** -0.971

**Q.** `COc1cc(Nc2c(C#N)cnc3cc(OCCCN4CCN(C)CC4)c(OC)cc23)c(Cl)cc1Cl` [Bosutinib] was tested. Which “combined upward orientation toward moving lines” value did it give?
**A.** -2.87

**Q.** For `Nc1nc2[nH]cc(CCc3ccc(C(=O)N[C@@H](CCC(=O)O)C(=O)O)cc3)c2c(=O)[nH]1` [Pemetrexed], which “combined upward orientation toward moving lines” value is on record?
**A.** -1.85

**Q.** `CCCN(CCc1cccs1)[C@H]1CCc2c(O)cccc2C1` [Rotigotine hydrochloride] was tested. Which “combined upward orientation toward moving lines” value did it give?
**A.** -7.46
